# Screening data: PubChem, several laboratories
# This is a sample that favours compounds with a hit; in the whole collection about 3.8% have one here.
# NLRP3 yeast inh – NALP3 inhibition in yeast. Yeast reconstituted NLRP3/ASC/caspase-1, beta-gal luminescence, 24 h. inhibition, % at 10 µM. 0.39% of 330,000 active;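 active = inhibition of 50% or more; inactive = inhibition below 50%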;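 also: plate controls were induced DMSO wells for no effect and uninduced yeast grown without galactose for full effect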
# CR mimetic SO – yeast age-related superoxide inhibition as caloric restriction mimetic | AID 2690 | superoxide response (% of plate mean), % at 10 µM | S. cerevisiae aged cells, superoxide DHE fluorescence; stronger effect = lower value | 0.18% of 330,000 active;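 active = superoxide response under a set limit, about three screen SD below normal, cut at about 65% in these data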;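 also: yeast aged for seven days with compound at 30 °C before DHE staining; 100% = average MFI of all compound-treated wells on the plate with controls excluded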
# tim10-1 inh – growth inhibitors of tim10-1 mutant yeast. S. cerevisiae tim10-1 ts strain growth, BacTiter-Glo, 24 h. inhibition, % at 20 µM. 2.2% of 330,000 active. AID 463190;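 active = inhibition of at least 40%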;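 also: mutant grown at 25 °C; 0% = DMSO wells with yeast and 100% = wells holding no yeast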
# tim23-1 inh – tim23-1 yeast growth inhibition | S. cerevisiae tim23-1 growth, BacTiter-Glo luminescence, 24 h | inhibition, % at 20 µM | 1.3% of 330,000 active;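 active = growth inhibition of the mutant yeast at or above 50%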;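 also: temperature-sensitive mutant grown at 25 °C; plate controls were DMSO-treated mutant yeast for no effect and medium wells lacking yeast for full effect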
# TIM10 inh – growth inhibitors of TIM10 yeast strain. inhibition, % at 10 µM. S. cerevisiae TIM10 strain growth, BacTiter-Glo luminescence, 24 h. 1.4% of 330,000 active;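 active = inhibition of 40% or more at the single tested concentration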;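 also: wild-type TIM10 isogenic control strain grown at permissive 25 °C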
# tim10-1 confirm – confirmation of tim10-1 mutant yeast growth inhibitors; shares compounds with tim10-1 inh; S. cerevisiae tim10-1 ts strain growth, BacTiter-Glo, 24 h; inhibition, % at 20 µM; 56% of 7,400 active;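 active = inhibition of yeast growth at or above a set limit in either of two repeat tests at 20 µM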;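 also: tim10-1 mutant grown at permissive 25 °C to find synthetic lethal compounds; 0% = DMSO yeast wells and 100% = medium wells without yeast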
# Starred values were filed as active, the others as inactive; / = no result shown.
SMILES,NLRP3 yeast inh,CR mimetic SO,tim10-1 inh,tim23-1 inh,TIM10 inh,tim10-1 confirm
COc1cccc(-c2nnc(-c3ccccc3[N+](=O)[O-])o2)c1,26,101,12,21,17,/
CCOCCCNC(=O)C(c1ccc(OC)cc1)N(Cc1cccs1)C(=O)c1ccccn1 (stereo unspecified),8,102,28,17,15,/
Cn1ncc(Cl)c1C(=O)N1CCN(C23CC4CC(CC(C4)C2)C3)CC1,-2,104,14,3,6,/
CCN(CC)C(=O)c1ccc2c(c1)nnn2C,-2,99,13,-7,1,/
COc1cccc(NC(=O)Nc2cc(C)ccc2OC)c1,36,102,40*,36,38,29
C/C(=N\N1CCN(C)CC1)c1ccc(Cl)c(Cl)c1,-10,99,15,14,-4,/
COc1ccc(CCNC(=O)C(=O)NCC2CCCN2S(=O)(=O)c2cc(C)ccc2C)cc1 (stereo unspecified),5,101,15,28,4,/
CCOC1(OCC)C(c2ccc(Cl)cc2)C(C#N)(C#N)C1(OCC)OCC (stereo unspecified),-3,78,47*,30,7,26
COc1ccc(NC(=O)Cc2nnc(SCC(=O)NC3=NCCS3)n2C)cc1,9,113,7,-7,2,/
CN1CCN(C(=S)c2cn(Cc3ccc(F)cc3)c3ccccc23)CC1,21,98,3,18,-2,/
COC(=O)c1c(NC(=O)Cn2cnc([N+](=O)[O-])n2)sc2c1CCC(C)C2 (stereo unspecified),28,91,50*,44,32,28
CCCCn1c(C)cc(C)c(S(=O)(=O)c2ccccc2C)c1=O,-7,94,25,-10,35,/
C/C(=C\c1ccc(C)o1)C(=O)c1c(C)cc(C)[nH]c1=O,4,88,9,7,4,/
Cc1ccc(-c2csc(C3C(N)=NC(S)=C(C#N)C34CCCCC4)n2)cc1 (stereo unspecified),13,109,45*,33,33,19
COc1ccccc1/C=C\C(=O)NCC(=O)N/N=C/c1cccc(OC)c1O,0,113,51*,10,14,-4
Cn1c(N)c(C(=O)COC(=O)CCCOc2ccc(Cl)cc2Cl)c(=O)n(C)c1=O,14,101,42*,20,20,41*
CC1CCCC(N2C(=O)NC(NC(=O)c3ccco3)(C(F)(F)F)C2=O)C1C (stereo unspecified),-3,101,47*,21,7,26
CNC(=O)c1c(NC(=O)C2=COCCO2)sc2c1CCCC2,30,103,38,41,25,/
OCCN1CCN(CC/C=C2/c3ccccc3CSc3ccccc32)CC1,6,94,25,4,23,/
Nc1nc(CCl)nc(Nc2ccccc2)n1,-3,94,26,13,15,/
C=CCn1c(-c2cc3cccc(OC)c3o2)n[nH]c1=S,18,92,44*,42,16,19
O=C(COc1ccc(Br)cc1Cl)NNC(=O)c1ccccc1,20,135,-4,-5,7,/
CN(C)/N=C/C=C1\CCC/C(=C\c2ccc(F)c(F)c2)C1=O,10,107,46*,46,30,48*
Cc1ccc(C(=O)Nc2nc(-c3ccccc3)c(-c3ccccc3)o2)cc1,0,88,40*,31,25,18
O=c1c2ccccc2nnn1COc1cccc(Cl)c1,24,104,10,2,6,/
SMILES,NLRP3 yeast inh,CR mimetic SO,tim10-1 inh,tim23-1 inh,TIM10 inh,tim10-1 confirm
Cc1ccc(C(=O)Nc2cc(-c3ccn[nH]3)c(C)n(N)c2=O)cc1,15,99,7,4,-2,/
Clc1ccc2c(c1)c1ccccc1n2CN1CCOCC1,27,86,54*,40,23,25
Cc1ccc(-c2cnc(C3CC3)o2)cc1S(=O)(=O)Nc1ccccc1,-2,108,41*,39,15,4
Cc1sc2nc(-c3ccco3)oc(=O)c2c1C,14,110,42*,36,21,29
COc1ccc(-c2cn3cccnc3n2)cc1NC(=O)C(C)Oc1ccccc1 (stereo unspecified),14,84,46*,49,1,7
CC(=O)Cc1cc(O)c2ccccc2c1OC(=O)c1ccccc1,2,119,43*,48,27,38*
Cc1sc(N)nc1C12CC3CC(CC(C3)C1)C2,27,97,46*,17,20,16
CCc1ccccc1N(CC(=O)N1CCc2ccccc2C1)S(C)(=O)=O,-3,107,24,13,-3,/
Cc1ccc(C(=O)N2CCN(S(=O)(=O)c3ccccc3)CC2)s1,-1,109,8,0,-7,/
Cc1nc2sccn2c(=O)c1S(=O)(=O)N1CCN(c2ccc(F)cc2)CC1,-4,88,9,31,7,/
CCn1c(SCC(=O)NCc2ccccc2)nnc1C(CO)NC(=O)c1ccccc1 (stereo unspecified),3,117,1,6,-7,/
CC(=O)c1ccc(OCc2cc(C(=O)N3CCC(c4ccncc4)CC3)no2)cc1,17,98,44*,1,5,-39
CCOC(=O)Cc1csc(N/N=C\c2cccc(Br)c2)n1,-2,106,23,13,28,/
CCOC(=O)c1c(CSc2ccccc2)n(C)c2ccc(O)c(CN3CCOCC3)c12,19,110,44*,39,21,16
CCOC(=O)c1c(N)sc2c(OC)c(Br)ccc12,34,86,58*,39,32,45*
COc1ccc(/C(N)=N/OC(=O)c2cccs2)cc1OC,3,98,66*,23,25,53*
CCCCCCCCS(=O)c1sc2nc3c(cc2c1N)CCCC3 (stereo unspecified),3,117,42*,43,28,50*
CCOC(=O)C(=O)C1=C(N2CCOCC2)/C(=C\c2cccc([N+](=O)[O-])c2)CC1,-1,100,41*,47,22,25
CN(C)c1ccc(C(=S)N2CCN(c3ccccc3)CC2)cc1,4,110,46*,43,32,36*
COc1ccc(C(=O)Oc2ccc3c(c2)OCO3)cc1OC,16,103,42*,17,11,30
O=C(CNc1cc(S(=O)(=O)N2CCOCC2)ccc1NCC1CCCO1)Nc1ccccc1F (stereo unspecified),-1,85,10,17,9,/
CC(=O)Nc1nc(-c2ccccc2)nc(-c2ccccc2OC(C)=O)n1,12,107,48*,39,29,16
C=CCNC(=S)N/N=C/c1ccc(N(CC)Cc2ccccc2)cc1,15,96,26,41,34,/
COC(=O)c1ccc(/C=C/c2ccc3cccc(OC(C)=O)c3n2)cc1,17,90,40,19,20,24
